{"source": "ChEMBL document CHEMBL3433997", "about": "“St. Jude Leishmania screening dataset” (2016)"}
{"molecular_target": "Solute carrier family 2, facilitated glucose transporter member 1 (Homo sapiens) (UniProt P11166)", "sequence (P11166 whole entry)": "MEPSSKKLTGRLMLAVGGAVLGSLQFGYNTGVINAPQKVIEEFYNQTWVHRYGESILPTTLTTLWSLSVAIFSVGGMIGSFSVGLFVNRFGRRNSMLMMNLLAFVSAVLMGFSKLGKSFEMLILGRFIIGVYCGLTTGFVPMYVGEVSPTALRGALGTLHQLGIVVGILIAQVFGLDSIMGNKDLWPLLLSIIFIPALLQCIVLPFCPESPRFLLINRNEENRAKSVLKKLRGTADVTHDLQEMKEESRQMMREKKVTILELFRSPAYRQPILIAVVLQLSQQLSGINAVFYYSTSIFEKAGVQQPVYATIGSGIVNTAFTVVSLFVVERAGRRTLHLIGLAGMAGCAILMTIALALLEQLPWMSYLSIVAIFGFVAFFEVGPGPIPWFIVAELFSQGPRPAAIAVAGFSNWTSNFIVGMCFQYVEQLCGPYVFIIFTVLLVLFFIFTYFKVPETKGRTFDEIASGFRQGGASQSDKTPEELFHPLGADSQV", "assay": "ST_JUDE_LEISH: Cytotoxicity at 2uM final concentration against transgenic Leishmania Mexicana promastigotes LmGLUT1 that are glucose transport deficient and complemented with the human glucose transporter GLUT1. Activity is measured by DNA content using SYBR green in vitro", "assay_type": "functional", "units": {"inhibition": "%"}}
{"smiles": "CNCCNCc1cccc(-c2ccc(-c3nc4cc(C(F)(F)F)ccc4[nH]3)cc2)c1", "inhibition": 0.41}
{"smiles": "O=C(Nc1ccc(S(=O)(=O)N2CCCCCC2)cc1)c1cc(-c2ccccc2O)n[nH]1", "inhibition": 9.89}
{"smiles": "Fc1cc(Cl)ccc1Nc1ccnc2cc(-c3ccc(CNCCN4CCOCC4)o3)ccc12", "inhibition": 1.58}
{"smiles": "O=S(=O)(Nc1cccc(CCN2CCC(N3CCCCC3)CC2)c1)c1cccc2ccccc12", "inhibition": 4.59}
{"smiles": "Cc1nc2ccc(Nc3nccc(-c4c(-c5cccc(NC(=O)c6c(F)cccc6F)c5)nn5ccccc45)n3)cc2nc1C", "inhibition": 2.58}
{"smiles": "CC(C)(C)N1CCC(N(Cc2ccc(-c3ccc(C(F)(F)F)cc3)cc2)C(=O)Cn2c(CCc3cccc(F)c3F)cc(=O)c3ccccc32)CC1", "inhibition": 1.29}
{"smiles": "COc1cc2cc(-c3nc4ccccc4[nH]3)c(N)nc2cc1OC", "inhibition": 84}
{"smiles": "COc1ccc(NC(=O)[C@H](CC(C)C)Nc2cc(C)nc(NCCc3ccc(F)cc3)n2)cc1", "inhibition": 5.65}
{"smiles": "Cc1ccc(CNC(=O)[C@H](Cc2ccccc2)Nc2cc(C)nc(NCC3CCCCC3)n2)cc1", "inhibition": 3.25}
{"smiles": "COc1ccccc1-c1nc2nc(N)nc(N)c2nc1-c1ccccc1OC", "inhibition": 0.82}
{"smiles": "CN1CCCN(Cc2ccc(-c3cccc(NC(=O)c4ccc(C#N)cc4)c3)cc2)CC1", "inhibition": 1.03}
{"smiles": "Cc1ccccc1C1CCN(C2CCC(NC(=O)/C=C/c3ccc(C#N)cc3)CC2)CC1", "note": "(stereo not given)", "inhibition": 3.43}
{"smiles": "Cc1cc(NC(=O)[C@H](CC2CCCCC2)Nc2ccc(C#N)c3ccccc23)ccc1F", "inhibition": 5.97}
{"smiles": "O=C(Nc1ccc(-c2csc3nccn23)cc1)c1ccc(Cl)cc1", "inhibition": 5.5}
{"smiles": "CCOc1cc(CC)ccc1C1CCN(CCCCNC(=O)c2ccc(NC(=O)c3ccc(Cl)cc3)cc2)CC1", "inhibition": 4.23}
{"smiles": "CN(Cc1ccccc1)C1CCCN(c2cc(NC(=O)c3cccs3)ccn2)C1", "note": "(stereo not given)", "inhibition": 0.77}
{"smiles": "CCc1ccc(CN2CCC(CNC(=O)c3cc(-c4cccc(F)c4)cs3)C2)cc1", "note": "(stereo not given)", "inhibition": -0.39}
{"smiles": "COc1cc(C(=O)N2CCC(CCN3CCC4(CC3)CN(S(C)(=O)=O)c3ccccc34)CC2Cc2ccc(Cl)c(Cl)c2)cc(OC)c1OC", "note": "(stereo not given)", "inhibition": 3.23}
{"smiles": "O=C(Nc1cccc(-c2csc(-c3ccccc3)n2)c1)c1cccs1", "inhibition": 2.64}
{"smiles": "Cc1cc(=NN=Cc2ccc(Cl)cc2)c2cc(C(F)(F)F)ccc2[nH]1", "inhibition": 1.05}
{"smiles": "CCN1CCN(c2cc(C)c3cc(NC(=O)c4ccc([N+](=O)[O-])c(C)c4)ccc3n2)CC1", "inhibition": 3.68}
{"smiles": "Cc1ccccc1C1CCN(c2ccc(C(=O)NC3CC3)cn2)CC1", "inhibition": -0.44}
{"smiles": "CC(=O)c1ccccc1OCCSc1nnc(Cc2cccs2)n1C1CCCCC1", "inhibition": 1.7}
{"smiles": "CN1CCN(c2nsc3ccc(-c4ccc(NC(=O)Nc5ccccc5)cc4)cc23)CC1", "inhibition": 2.28}
{"smiles": "CC(=O)Nc1ncc(C(=O)Nc2cccc(-c3ccc(-c4nc5cc(C(F)(F)F)ccc5[nH]4)s3)c2)s1", "inhibition": 3.37}
{"smiles": "CC(C)(CNCc1ccc(OC(F)(F)F)cc1)c1nc(-c2ccc(Cl)c(O)c2)c(-c2ccncc2)[nH]1", "inhibition": -0.48}
{"smiles": "CCCC(=O)Nc1ccc(OCCCCN(Cc2ccccc2C(F)(F)F)c2ccc(C(F)(F)F)c(C#N)c2)cc1", "inhibition": 6.19}
{"smiles": "CCCCN(CCCC)C(=N)c1cccc2c1CCCC2", "inhibition": 2.36}
{"smiles": "O=C(CSc1nccn1C1CCCCC1)Nc1cc(C(F)(F)F)ccc1Cl", "inhibition": 8.56}
{"smiles": "CCOC(=O)c1nc(-c2cc(Cl)nc(Cl)c2)[nH]c1NC(=S)NCCCN1CCOCC1", "inhibition": 2.49}
{"smiles": "O=C(Nc1cccc(OC2CCN(Cc3ccccc3)CC2)c1)c1ccc(Cl)c(Cl)c1", "inhibition": 3.35}
{"smiles": "COc1ccc2nccc([C@@H](O)CN3CCC(NC(=O)c4cc5cccnc5[nH]4)CC3)c2c1", "inhibition": 5.47}
{"smiles": "COc1ccc2nccc([C@@H](O)CN3CCC(NCc4cc5c(Cl)cccc5[nH]4)CC3)c2c1", "inhibition": 10.6}
{"smiles": "Oc1cc2c(cc1CN1CCN(Cc3ccc(Cl)s3)CC1)CCC2", "inhibition": 2.02}
{"smiles": "Cc1cc2cc(-c3ccc(CN)cc3)ccc2nc1N", "inhibition": -1.44}
{"smiles": "COc1ccc2nccc(N3CCC(NCc4ccc5c(n4)NC(=O)CS5)CC3)c2n1", "inhibition": 0.15}
{"smiles": "O=C(NC1CCN(Cc2ccccc2)CC1)c1cccc(-c2nc3ccc(Cl)cc3[nH]2)c1", "inhibition": 1.15}
{"smiles": "COc1ccc(-n2nc(C)c3c2NC(=O)CC3c2ccccc2OCc2ccccc2F)cc1", "note": "(stereo not given)", "inhibition": 11.7}
{"smiles": "COc1ccc(-c2onc(C(F)(F)F)c2-c2ccc(Br)cc2)c(O)c1", "inhibition": 2.09}
{"smiles": "OC1(c2ccc(Br)cc2)CCN(C2CCN(Cc3ccccc3)CC2)CC1", "inhibition": 5.8}
